The record followed here is PubChem BioAssay (NCI).

About 83,000 compounds went through this panel and 20% of them were active in at least one assay; those are over-represented in the sample as a whole.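 Percent growth is the endpoint: 0 to 100 indicates growth inhibition (40 means 60% inhibition), 0 means no net growth, and negative values indicate cell death.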 Unmarked numbers belong to inactive results. Active and inactive are the calls of the source. How the source made its calls: active means growth percent below 10; inactive means the rest.

For this assay, the system named is HL-60(TB) leukemia. Nature of the assay: NCI-60 one-dose screen, 48 h (100 = growth as untreated, 0 = no growth, -100 = all killed). The settings on record: 10 µM unless noted.
Regarding `COc1ccc(-c2nn(-c3cccc(NC(=O)c4cccc(C(F)(F)F)c4)c3)cc2-c2ccncc2)cc1Cl`, the growth is 4.23% (active). The figure for `CC/C(=C\c1ccc(OC)cc1)C(=O)c1ccc(OC)cc1` is 131%; for `O=C(O)c1cc2ccccc2cc1Nc1ccccc1` it is 93.3%; for `COc1ccc2c(c1)/C(=C/c1cc(OC)c(OC)c(OC)c1)C(=O)N2C` it is 3.32% (active). Take `CC1CCC2(OC1)OC1CC3C4CC=C5CC(O)CCC5(C)C4CCC3(C)C1C2C` (stereo unspecified): the growth was 91.9%.

As for `C/C(=C(/c1ccc(O)cc1)c1ccc(Cl)cc1)c1ccccc1`, the growth was -20.7% (active).

Turning to `COc1ccc(-c2nn(-c3cccc(Cl)c3)cc2-c2nc(N)[nH]c(=O)c2C#N)cc1`, the growth was 78.7%. Regarding `COc1ccc(-c2nc3cc(C(=O)NC4CCCCC4)ccc3n2C2CCCCC2)cc1`, the growth is 79.1%. Regarding `CCCCCCCCCCCCC1C/C=C\CCCC(=O)O1` (stereo unspecified), the growth is 88.4%. As to `Cc1nnc(/N=C2\NC(=O)/C(=C/C=C/c3ccccc3)S2)s1`, the growth is 75.3%. Next, `C=CC(=O)N1CCC(Oc2cc3c(Nc4ccc(Cl)c(Cl)c4F)ncnc3cc2OC)CC1`: 24.7%; `CCCCCCCCCCCCNc1ncnc2[nH]ncc12`: 74.4%. Next, `CCN(CC)CCO/N=C1\CC(c2ccc(OC)c(OC)c2)Oc2ccccc21` (stereo unspecified): 78.4%; `COc1ccc2nc3c(cc2c1)C(=O)CC(c1ccccc1)C3` (stereo unspecified): -1.74% (active). In the case of `O=c1[nH]c2ccccc2n2cc3cccnc3c12`, the growth is 87.5%. Next, `O=C1C=C(Nc2cccc(Br)c2)c2ccccc2C1=O`: 71.8%.
